The nature of assay [1]: inhibitors of TNFa-induced NFkB p65 translocation, primary screen, imaging, HUVEC, MLSMR starter and 10KST1 sets (AID 438;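 active = inhibition above 20% together with a positive visual image hit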;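 note: compound added about 3h40 before a 20 min TNFalpha stimulation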;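 for inhibition: signal is the nuclear over cytoplasmic p65 intensity ratio per well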). Particulars: HUVEC TNFa-induced p65 nuclear translocation; cell count: measured here: nuclei count (cytotoxicity indicator), at 2.08 µM; inhibition: at 2 µM, stronger effect = higher value, 0% TNFa-plus-vehicle, 100% no-TNFa wells.
Assay [2] can be described thus: reduction of polyQ htt aggregates in cells – imaging, exon1htt(103Q)mCFP cells, high-content imaging, primary screen (AID 483;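 active = visual image review flags a hit and inhibition of aggregation exceeds 20%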;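 note: compound exposure lasted 3 days before fixation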;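 for nuclei count: percent of the per-plate median nuclei count of sample wells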). The conditions noted are these: exon1htt(103Q)mCFP cell line, aggregate imaging, at 2 µM; inhibition of aggregation: stronger effect = higher value; nuclei count: measured here: cell count, toxicity.
Assay [3] in a line: endothelial E-selectin expression blockers – imaging, HUVEC, immunofluorescence, MLSMR starter and 10KST1 sets, primary screen (AID 487).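 For inhibition: signal is fraction of cell area covered by stained E-selectin grains.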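 For nuclei count: 100% = median nuclei count of all wells on the same plate.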 The conditions noted are these: HUVEC TNFalpha-induced E-selectin immunofluorescence imaging, at 2 µM; inhibition: stronger effect = higher value; nuclei count: measured here: cell number, toxicity.
Assay [4] concerns the target Voltage-gated potassium channel subunit beta-2 (Rattus norvegicus) (UniProt P62483). The assay can be described thus: inhibitors of rat Kvbeta2 reductase activity – biochemical, NADPH fluorescence, primary screen (AID 622;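 active = fluorescence slope higher than the sample average by over 3 SD, cut at about -0.22 in these data, passing the limit was not always enough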;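 note: slope of raw intensity against log time taken from 70 to 1610 s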). The conditions noted are these: recombinant KvBeta, 4-cyanobenzaldehyde reduction, at 10 µM, stronger effect = higher value.
For assay [5] the target is unchanged. The assay can be described thus: enhancers of rat Kvbeta2 NADPH turnover – biochemical, NADPH fluorescence, primary screen (AID 623;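 active = NADPH fluorescence slope more negative than the mean of all samples by about 3 SD, 99.7% confidence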;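 note: fluorescence intensity change per second fitted from 20 to 320 s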). Particulars: Recombinant KvBeta, NADPH fluorescence decrease slope, 10 min; at 10 µM; stronger effect = lower value.
In assay [6] the target is Alpha-2C adrenergic receptor (Homo sapiens) (UniProt P18825). The assay can be described thus: compounds altering alpha2C-coupled GIRK flux – cell-based, HEK293 alpha2C/GIRK1/2, thallium flux, primary screen (AID 624;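 active = fluorescence slope after compound addition differing from the mean of all screened samples at 99.7% confidence, in either direction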;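 note: slope of fluorescence ratio to pre-addition baseline per second over 15 to 24 s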). The conditions noted are these: thallium flux BTC fluorescence, at 10 µM, actives lie on both sides.
Sequence of Alpha-2C adrenergic receptor (Homo sapiens) (P18825 whole entry, looked up): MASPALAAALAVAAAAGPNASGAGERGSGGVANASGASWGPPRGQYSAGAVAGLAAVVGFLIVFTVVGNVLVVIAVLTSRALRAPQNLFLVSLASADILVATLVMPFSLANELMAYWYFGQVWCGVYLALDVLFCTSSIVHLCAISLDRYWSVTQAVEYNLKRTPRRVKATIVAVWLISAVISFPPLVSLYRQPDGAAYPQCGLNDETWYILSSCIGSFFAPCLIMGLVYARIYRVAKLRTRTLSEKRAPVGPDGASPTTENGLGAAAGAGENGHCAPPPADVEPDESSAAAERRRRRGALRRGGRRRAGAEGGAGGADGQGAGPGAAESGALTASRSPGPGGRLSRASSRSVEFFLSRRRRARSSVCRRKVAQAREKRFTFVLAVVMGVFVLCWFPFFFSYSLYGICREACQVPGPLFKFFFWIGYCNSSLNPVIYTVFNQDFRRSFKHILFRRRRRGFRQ
The nature of assay [7]: blockers of RIG-like receptor reporter activation – cell-based, Sendai virus stimulus, luciferase, 10K MLSCN set, TLR/RLR signaling modifier project, primary screen (AID 602276;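 active = inhibition at or above 50% at 10 µM; inactive = inhibition below 50%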;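 note: firefly luciferase from ISG56 promoter only with Renilla not read in this screen; 0% = Sendai virus plus DMSO and 100% = medium plus DMSO without virus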). Particulars: HEK293 RL24 IRF3 luciferase reporter, at 10 µM, stronger effect = higher value. On the technique in general: Reporter assays use an easily measured gene product as a stand-in for the process of interest.

Assay [8] can be described thus: TLR3 IRF3 reporter activation blockers – cell-based, poly I:C stimulus, luciferase, 10K MLSCN set, primary screen (AID 602277;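 active = inhibition of the reporter signal at or above 50%; inactive = inhibition below 50%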). The conditions noted are these: HEK293-TLR3 RL24 IRF3 luciferase reporter, at 10 µM, stronger effect = higher value.

Calls of active or inactive are those of the source.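 Rule for the calls, unless noted: active = visually confirmed hit in the image check and inhibition above 20%; inconclusive = visually confirmed hit but inhibition not above 20%; inactive = no visual hit in the image check.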

By inhibition is commonly meant the drop in the measured response relative to a control, in per cent.

Sequence of Voltage-gated potassium channel subunit beta-2 (Rattus norvegicus) (P62483 whole entry, looked up): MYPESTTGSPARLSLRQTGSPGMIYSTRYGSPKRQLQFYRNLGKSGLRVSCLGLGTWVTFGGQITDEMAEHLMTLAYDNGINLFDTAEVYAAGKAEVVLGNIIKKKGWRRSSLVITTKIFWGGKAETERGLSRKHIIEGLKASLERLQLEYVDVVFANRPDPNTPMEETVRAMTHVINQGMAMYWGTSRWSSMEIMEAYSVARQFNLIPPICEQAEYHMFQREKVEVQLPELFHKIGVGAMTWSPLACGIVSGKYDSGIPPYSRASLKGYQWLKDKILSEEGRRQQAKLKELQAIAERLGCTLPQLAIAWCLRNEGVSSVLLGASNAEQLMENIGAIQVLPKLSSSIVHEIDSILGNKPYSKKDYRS

With `CCOC(=O)N1CCN(c2c(NCC3CCN(Cc4cccc(C)c4)CC3)c(=O)c2=O)CC1`, the cell count in assay [1] came out at 577. Moreover, the inhibition in assay [1] was -2.7% (inactive); in assay [3], -67.1% (inactive); in assay [7], 5.85% (inactive); in assay [8] it was 23.9% (inactive). The inhibition of aggregation in assay [2] was 25.8% (inactive). Besides, the nuclei count in assay [2] amounted to 104%; in assay [3], 129%. Besides, the fluorescence slope in assay [4] was -0.507 (inactive). The NADPH fluorescence slope in assay [5] is -2.1e-05 (inactive). Further, the slope in assay [6] is 0.00653 (inactive).

For `COc1ccc(N2C(=O)CC(N3CCN(c4ccccc4F)CC3)C2=O)cc1` (centres undefined), in assay [1], the cell count amounted to 698. The inhibition in assay [1] was -8.7% (inactive); in assay [3] it was 32.2% (inactive); in assay [7], 6.58% (inactive); in assay [8], 10.1% (inactive). For the same molecule, in assay [2], the inhibition of aggregation was -1.9% (inactive). The nuclei count in assay [2] was found to be 108%; in assay [3], 84.3%. The fluorescence slope in assay [4] was -0.538 (inactive). The NADPH fluorescence slope in assay [5] is -2.3e-05 (inactive). Besides, in assay [6], the slope is 0.00511 (inactive).

For the molecule `O=C(Nc1ccccc1C(=O)N1CCOCC1)C1CCC(=O)N1C1CCCC1` (centres undefined), the cell count in assay [1] turned out to be 229. The inhibition in assay [1] is 14.7% (inactive); in assay [3] it was -48.2% (inactive); in assay [7], 4.86% (inactive); in assay [8], 7.23% (inactive). Also, the inhibition of aggregation in assay [2] was 8.7% (inactive). The nuclei count was found to be 79.1% in assay [2] and 110% in assay [3]. In assay [4], the fluorescence slope was -0.425 (inactive). Besides, the NADPH fluorescence slope in assay [5] was -4.5e-05 (inactive). For the same molecule, the slope in assay [6] was 0.00481 (inactive).

Regarding `COC(=O)[C@H](C)NC(=O)Nc1cccc(C(F)(F)F)c1`, the cell count in assay [1] is 483. Besides, the inhibition was -2.7% (inactive) in assay [1], -98.7% (inactive) in assay [3], -11.9% (inactive) in assay [7] and -5.94% (inactive) in assay [8]. Also, in assay [2], the inhibition of aggregation is 29.8% (inactive). Besides, the nuclei count came to 85.5% in assay [2] and 109% in assay [3]. Further, in assay [4], the fluorescence slope was -0.537 (inactive). Also, the NADPH fluorescence slope in assay [5] was 2.9e-05 (inactive). Besides, the slope in assay [6] was 0.00446 (inactive).

Take `CN1CCN(CCCNC(=O)Cn2ncc3c4ccccc4n(C)c3c2=O)CC1`: the cell count in assay [1] worked out at 479. Also, the inhibition was -2.6% (inactive) in assay [1], -69.4% (inactive) in assay [3], -10.3% (inactive) in assay [7] and 35.3% (inactive) in assay [8]. The inhibition of aggregation in assay [2] was -7.2% (inactive). Further, the results for the nuclei count in assay [2] and in assay [3] were 98% and 100%, respectively. For the same molecule, the fluorescence slope in assay [4] was -0.615 (inactive). The NADPH fluorescence slope in assay [5] was -1.6e-07 (inactive). The slope in assay [6] is 0.0065 (inactive).

In the case of `CC(C)Cn1c(-c2ccc(F)cc2)n[nH]c1=S`, in assay [1], the cell count stood at 390. In addition, the inhibition in assay [1] is 2.6% (inactive); in assay [3], -69.3% (inactive); in assay [7] it was 9.62% (inactive); in assay [8] it was 12.7% (inactive). Further, the inhibition of aggregation in assay [2] was -11.3% (inactive). Further, the values for the nuclei count in assay [2] and in assay [3] were 106% and 118%, respectively. Besides, in assay [4], the fluorescence slope is -0.395 (inactive). The NADPH fluorescence slope in assay [5] is -3.7e-05 (inactive). Besides, the slope in assay [6] is 0.0039 (inactive).

As for `CN(C)C(=O)N1CCN(C(=O)c2ccco2)CC1`, the cell count in assay [1] amounted to 827. Also, the inhibition in assay [1] was -15.9% (inactive); in assay [3], -69.2% (inactive); in assay [7] it was -4.34% (inactive); in assay [8], 19.5% (inactive). In assay [2], the inhibition of aggregation is 17.6% (inactive). In addition, the nuclei count in assay [2] stood at 99.6%; in assay [3] it was 114%. For the same molecule, the fluorescence slope in assay [4] was -0.601 (inactive). Moreover, the NADPH fluorescence slope in assay [5] is 5.7e-06 (inactive). Further, in assay [6], the slope is 0.00702 (inactive).

With `Cc1cccc(-n2ncc3c(N4CCC5(CC4)OCCO5)ncnc32)c1`, the cell count in assay [1] stood at 617. The inhibition in assay [1] was 1.3% (inactive); in assay [3] it was -15.1% (inactive); in assay [7], -34.4% (inactive); in assay [8] it was -101% (inactive). Further, the inhibition of aggregation in assay [2] is -14.8% (inactive). Further, the nuclei count in assay [2] is 97.6%; in assay [3], 107%. Besides, the fluorescence slope in assay [4] was -0.549 (inactive). Moreover, in assay [5], the NADPH fluorescence slope was -6.5e-05 (inactive). Moreover, the slope in assay [6] is 0.00695 (inactive).

For `COc1cccc(-c2cc(C(=O)NCc3ccc(Cl)cc3)no2)c1`, the cell count in assay [1] was 475. The inhibition in assay [1] is -3.9% (inactive); in assay [3], 13.3% (inactive); in assay [7], 46% (inactive); in assay [8] it was -11.6% (inactive). Moreover, in assay [2], the inhibition of aggregation was -3.3% (inactive). The nuclei count in assay [2] was found to be 103%; in assay [3], 95.6%. Also, in assay [4], the fluorescence slope was -0.474 (inactive). Besides, the NADPH fluorescence slope in assay [5] is 1.7e-05 (inactive). In assay [6], the slope was 0.00826 (inactive).

Take `COc1cc2c(cc1OC)CN(C(=O)CSc1nc3[nH]ncc3c(=O)n1-c1ccccc1)CC2`: the cell count in assay [1] turned out to be 509. The inhibition in assay [1] was -8.2% (inactive); in assay [3] it was -7.3% (inactive); in assay [7], 11% (inactive); in assay [8], 23.1% (inactive). Besides, in assay [2], the inhibition of aggregation is -8.9% (inactive). Also, the nuclei count in assay [2] was 86.9%; in assay [3], 87%. In assay [4], the fluorescence slope was -0.492 (inactive). Also, the NADPH fluorescence slope in assay [5] is -2.6e-05 (inactive). The slope in assay [6] was 0.00737 (inactive).

With `CCCC(CCC)C(=O)NCCN1CCOCC1`, the cell count in assay [1] was found to be 412. The inhibition in assay [1] was -2% (inactive); in assay [3], -22.1% (inactive); in assay [7], 11% (inactive); in assay [8], 28.6% (inactive). Also, the inhibition of aggregation in assay [2] was 6.3% (inactive). The nuclei count in assay [2] worked out at 97%; in assay [3] it was 90.6%. Also, the fluorescence slope in assay [4] is -0.494 (inactive). The NADPH fluorescence slope in assay [5] is -3.5e-05 (inactive). Besides, the slope in assay [6] is 0.0054 (inactive).

As for `CCOC(=O)N1CCN(C(=O)c2c(-c3ccccc3)noc2C)CC1`, the cell count in assay [1] was determined as 816. For the same molecule, the inhibition in assay [1] is 0% (inactive); in assay [3], -27.3% (inactive); in assay [7] it was 14% (inactive); in assay [8], 31.9% (inactive). Moreover, the inhibition of aggregation in assay [2] is -5.9% (inactive). For the same molecule, the nuclei count is 107% in assay [2] and 106% in assay [3]. The fluorescence slope in assay [4] is -0.421 (inactive). The NADPH fluorescence slope in assay [5] is -4.8e-05 (inactive). In assay [6], the slope is 0.00537 (inactive).

Regarding `O=C(NCN1CCCCC1)c1cnccn1`, in assay [1], the cell count was found to be 604. Moreover, the inhibition in assay [1] is -9.2% (inactive); in assay [3] it was -101% (inactive); in assay [7] it was 13.6% (inactive); in assay [8] it was 29% (inactive). Besides, in assay [2], the inhibition of aggregation was -3.4% (inactive). The values for the nuclei count in assay [2] and in assay [3] were 102% and 115%, respectively. The fluorescence slope in assay [4] is -0.425 (inactive). Moreover, the NADPH fluorescence slope in assay [5] is -8.7e-05 (inactive). Also, the slope in assay [6] was 0.00561 (inactive).

As for `COc1ccc(S(=O)(=O)N2CN(Cc3ccco3)c3nc4ccccc4nc32)cc1`, the cell count in assay [1] turned out to be 600. Further, the inhibition was -3.6% (inactive) in assay [1], -118% (inactive) in assay [3], 10.9% (inactive) in assay [7] and 20% (inactive) in assay [8]. Also, the inhibition of aggregation in assay [2] is -1.4% (inactive). Besides, the figures for the nuclei count in assay [2] and in assay [3] were 82.9% and 134%, respectively. Further, in assay [4], the fluorescence slope was -0.605 (inactive). In addition, the NADPH fluorescence slope in assay [5] was -1.5e-05 (inactive). The slope in assay [6] was 0.00619 (inactive).
